Assay results taken from PubChem BioAssay (NCATS).
Results filed as inconclusive are left out. Where a call stands in place of a potency, no number is given. The source made the active and inactive calls. Calls follow the shape of the dose curve; as a rule, active = well fitted inhibition curve with a large enough effect; inconclusive = small, poorly fitted or top-dose-only effect; inactive = flat fitted curve, though single readings scatter.

The compounds below were run against Glutathione peroxidase 1 (Homo sapiens) (UniProt P07203) (assay: Primary qHTS Assay for Inhibitors of Recombinant Selenoprotein Glutathione Peroxidase 1 (GPX1) (AID 1845191; also: nearly all actives have a fitted effect of over 65% in size)). Details: recombinant GPX1, GR-coupled NADPH fluorescence, 15 min; series mostly up to 48.8 µM.
Chain of Glutathione peroxidase 1 (Homo sapiens) (P07203 whole entry, looked up): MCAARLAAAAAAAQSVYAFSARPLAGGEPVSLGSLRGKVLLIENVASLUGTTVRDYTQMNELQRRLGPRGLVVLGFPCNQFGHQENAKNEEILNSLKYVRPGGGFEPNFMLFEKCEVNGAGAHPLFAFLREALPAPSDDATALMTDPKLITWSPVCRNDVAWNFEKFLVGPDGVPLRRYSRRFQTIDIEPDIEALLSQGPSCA
Outline: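 GR-coupled assay: compounds preincubated 30 min at room temperature with GPX1, then reaction started with CHP; final 10 nM GPX1, 1 mM GSH, 0.5 mM CHP, 0.5 mM NADPH, 100 nM GR, 0.01% BSA, pH 7.5 Tris buffer. NADPH fluorescence (340/450 nm) read at 0 and 15 min.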
For `CO[C@@H](C)Cn1c(=O)n(C)c2cnc3ccc(-c4cncc(C(C)(C)O)c4)cc3c21`, the Potency was “inactive”.
`CC(C)C1=CC2C(CC[C@]2(C)O)[C@](C)(O)CC1` (stereo partly drawn) was tested, and the Potency was “inactive”.
In the case of `CC1(C)CC[C@]2(C(=O)O[C@@H]3O[C@H](CO)[C@@H](O)[C@H](O)[C@H]3O)CC[C@]3(C)C(=CCC4[C@@]5(C)C[C@@H](O)[C@H](O)[C@](C)(C(=O)O)C5CC[C@]43C)C2C1O` (stereo partly drawn), the Potency is reported as “inactive”.
With `C=C(CCC1=C(C)[C@H]2[C@H](CC3[C@@H]4CC=C5C[C@@H](O)C[C@@H](O)[C@]5(C)C4[C@H](O)C[C@@]32C)O1)CO[C@@H]1O[C@H](CO)[C@@H](O)[C@H](O)[C@H]1O` (stereo partly drawn) the Potency was “inactive”.
With `COc1c(C)c(OCC(O)C(C)(C)O)cc2c1COC2=O` (stereo not drawn) the Potency was “inactive”.
With `CC1=CCC(C(C)(C)O[C@@H]2O[C@H](CO[C@@H]3O[C@@H](C)[C@H](O)[C@@H](O)[C@H]3O)[C@@H](O)[C@H](O)[C@H]2O)CC1` (stereo partly drawn) the Potency was “inactive”.
In the case of `COc1ccc(/C=C/C(=O)O[C@H]2[C@H](O[C@H]3[C@@H]4C=CO[C@@H](O[C@@H]5O[C@H](CO)[C@@H](O)[C@H](O)[C@H]5O)[C@@H]4[C@@]4(CO)O[C@@H]34)O[C@@H](C)[C@H](O)[C@H]2OC(C)=O)cc1`, the Potency is reported as “inactive”.
With `Nc1ccc(/C=C/C(=O)NCc2cc3cc(-c4ccc(C(=O)N5CCC(F)(F)CC5)cc4)cc(-c4ccc(F)cc4)c3o2)cn1` the Potency was “inactive”.
